The full list was thinned out, with hits kept by preference.
CD40 NFkB inh: CD40 pathway inhibition in BL2 cells; BL2 NF-kB luciferase reporter, CD40L-induced, 4 h; inhibition, % at 10 µM; hit rate 0.94% among 83,000;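 active = mean inhibition of at least 50% with a set share of replicates also reaching that level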
Numbers stand for hits; n = inactive; [ ] = dose if it differs, or a comment.

SMILES | CD40 NFkB inh
CNC[C@@H]1Oc2ccccc2CC(=O)N(C)C[C@H]1C | n
C[C@@H]1CN([C@@H](C)CO)C(=O)c2ccccc2-c2ccccc2CO[C@H]1CN(C)C(=O)[C@H](C)c1ccccc1 | n
CC(C)NC(=O)Nc1ccc2c(c1)CC(=O)N(C)C[C@H](C)[C@H](CN(C)C)O2 | n
O=C(Nc1ccc2c(c1)[C@H]1C[C@H](CC(=O)N3CCOCC3)O[C@@H](CO)[C@H]1O2)Nc1ccccc1F | n
Cc1ccc(C)c([N+](=O)[O-])c1 | n
COCC(=O)N1CCC2(CC1)CN(Cc1cc(F)ccc1F)[C@@H](CO)c1c2c2ccc(OC)cc2n1C | n
O=C1C=CC(=O)N1Cc1cccnc1 | n
Cc1nc(-c2ccc(F)cc2)c(CC(=O)N(C)CC(=O)Nc2ccccc2Br)s1 | n
COC(=O)N(C)C[C@@H]1OCc2ccccc2-c2ccccc2C(=O)N([C@@H](C)CO)C[C@H]1C | n
CC(C)CN(C(=O)COC(=O)c1cnc(Cl)c(Cl)c1)c1c(N)n(Cc2ccccc2)c(=O)[nH]c1=O | n
Cc1ccc(OC(=O)CCC(=O)Oc2ccc(C)cc2C)c(C)c1 | n
S=C(CSc1ccccc1)Nc1cccc2ccccc12 | n
O=C(C[C@H]1CC[C@H]2[C@@H](COC[C@H](O)CN2Cc2cc(F)ccc2F)O1)NCc1ccc(Oc2ccccc2)cc1 | n
COc1ccccc1-c1ccc([C@H]2[C@@H](CO)N(C(=O)C3CCOCC3)[C@H]2C#N)cc1 | n
O=C1C=CC(=O)N1CCCCCCCCCCN1C(=O)C=CC1=O | 110
C[C@@H]1CN([C@H](C)CO)C(=O)CCCn2cc(nn2)CO[C@H]1CN(C)Cc1cccc2c1OCCCO2 | n
COc1ccccc1-c1ccc([C@@H]2[C@H]3CN(C(=O)c4cccnc4)CCCCN3[C@H]2CO)cc1 | n
Fc1ccccc1CNCCC(Cc1ccccc1)c1ccc2c(c1)OCO2 (stereo not drawn) | 32.5
CO[C@H]1CN(C)C(=O)c2ccc(NC(=O)C3CC3)cc2OC[C@@H](C)N(Cc2cccnc2)C[C@H]1C | n
Cc1ccc(C(=O)Nc2nc3ccccc3n2CCN2CCCC2)cc1 | n
O=C(NC1CC1)c1cccc(NC(=O)c2cn3ccccc3n2)c1 | n
O=C(C[C@H]1C[C@@H]2c3cc(NC(=O)NC4CCCCC4)ccc3O[C@@H]2[C@H](CO)O1)NC1CCCC1 | n
COC(=O)C12OCC34C(CC5C(C)=C(O)C(=O)CC5(C)C3C(O)C1O)OC(=O)C(OC(=O)C=C(C)C)C24 (stereo not drawn) | 103
C[C@H]1CN([C@@H](C)CO)C(=O)c2cccc(NC(=O)Nc3ccc(F)cc3)c2O[C@H]1CN(C)CC1CCCCC1 | n
OC(CCCN1CCC(O)(c2ccc(Cl)cc2)CC1)c1ccc(F)cc1 (stereo not drawn) | n
SMILES | CD40 NFkB inh
Cc1ccccc1-c1ccc(C2[C@@H]3CN(C(=O)Nc4cccc(F)c4)C[C@H]2N3)cc1 (stereo partly drawn) | 62.3[25 µM]
O=C(CN1C(=O)c2ccccc2S1(=O)=O)c1ccc2c(c1)OCCO2 | 95
Cc1ccc(-c2cc(C(=O)NCC3(N(C)C)CCCCC3)c3ccccc3n2)o1 | n
Cn1ccc(=O)c2cc([N+](=O)[O-])ccc21 | n
CC(C)NC(=O)N(C)C[C@@H]1Oc2ccccc2C(=O)N(C)C[C@H]1C | n
CO[C@@H]1CN(C)C(=O)c2cc(NC(=O)NC3CCCCC3)ccc2OC[C@H](C)N(C)C[C@H]1C | n
C[C@H](CO)N1C[C@H](C)[C@@H](CN(C)C(=O)N[C@H](C)c2ccccc2)OCc2ccccc2-c2c(n(C)c3ccccc23)C1=O | n
CCS(=O)(=O)Nc1ccc(NC(C)=O)cc1 | n
COc1ccc(NC(=O)N2C[C@@H]3N[C@H](C2)[C@@H]3c2ccc(-c3ccc(OC)cc3)cc2)cc1 | 63
CC[n+]1c(/C=C2/C=C(C)CC(C)(C)C2)sc2ccc(OC)cc21 | 80
COc1ccccc1NC(=O)N(C)C[C@@H]1OCc2ccccc2-c2ccccc2C(=O)N([C@@H](C)CO)C[C@H]1C | n
CN(C)C(=O)[C@@H]1[C@@H](CO)[C@@H]2Cn3c(ccc(C4=CCCCC4)c3=O)[C@H]1N2Cc1ccncc1 | n
CCN1CCN(C(=O)CN(C)S(=O)(=O)c2ccc(Cl)cc2)CC1 | n
COc1ccc(C2C(=O)c3ccccc3C2=O)cc1 | n
Cc1cc(C(=O)COC(=O)c2n[nH]c(=O)c3ccccc23)c(C)n1C(C)C | n
CCN(CC)CCCNS(=O)(=O)c1ccc(OC)cc1 | n
COc1ccc(-c2nc(-c3ccccn3)ncc2S(C)(=O)=O)cc1 | n
C[C@@H]1CCCCO[C@@H](CN(C)Cc2ccc(C(=O)O)cc2)[C@H](C)CN([C@@H](C)CO)C(=O)c2cc(NC(=O)CCC(F)(F)F)ccc2O1 | n
CNC[C@H]1Oc2ccc(NC(C)=O)cc2CC(=O)N(C)C[C@H]1C | n
CS(=O)(=O)N1[C@@H](C#N)[C@H](c2ccc(C#CC3CCCC3)cc2)[C@@H]1CO | n
CCCNC(=O)N1[C@H](C#N)[C@H](c2ccc(C3=CCCCC3)cc2)[C@@H]1CO | 61[25 µM]
O=C(Nc1ccc2c(c1)OCCO2)c1ccc2ccccc2n1 | n
NC1=C(Cl)C(=O)c2ccc(S(N)(=O)=O)cc2C1=O | 60
CN1C(=O)c2cc(NC(=O)C3CCCCC3)ccc2OC[C@@H]2O[C@H](CC(=O)NCC3CCCCC3)CC[C@H]21 | n
Cc1c(CCOC(=O)c2ccccc2)sc[n+]1Cc1ccccc1 | n
CC(=NNc1nc2ccccc2s1)c1ccncn1 | 63.5
